Screening data as filed in PubChem.
TDP1 cell noCPT = qHTS for Inhibitors of human tyrosyl-DNA phosphodiesterase 1 (TDP1): qHTS in cells in absence of CPT; Potency, µM (doses to about 46.2 µM), most hits filed as inhibitors; DT40 Tdp1-/- hTDP1 cells, no CPT, ATP luminescence, 48 h; AID 686978, 2013; 420,000 tested, 15% active; note: nearly all actives have a fitted effect of over 55% in size
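Luminescent ATP content (CellTiter-Glo) served as the growth readout. Knockout chicken DT40 cells expressing human TDP1 were exposed to compounds without camptothecin for a minimum 48 hr at 37 °C.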
TGFb SMAD3 inh = inhibitors of TGF-b signaling; Potency, µM (titrated, usually from 46.1 µM), usual class: inhibitors; HepG2 CAGA-GFP TGF-b/SMAD3 reporter, GFP fluorescence, 18 h; TGF-beta stimulated, 500 pg/mL final; AID 588855; 410,000 tested, 1.2% active; note: nearly all actives have a fitted effect of over 65% in size
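Per well, imaged GFP fluorescence of HEPG2 CAGA-GFP cells gives the signal; cells get compound, then TGF-beta (500 pg/mL final), 18 h at 37 degrees C; %Activity versus -TGF-beta and +DMSO controls.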
HepG2 tox = HepG2 cytotoxicity, counter-screen for TGF-b inhibitors. 410,000 tested, 0.76% active. HepG2 CAGA-GFP viability, ATP luminescence, 18 h. Potency, µM (highest dose often 46.1 µM), hits mostly cytotoxic
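HepG2 CAGA-GFP cells (1000/well, DMEM with 1% FBS) received compound, then TGF-beta at 500 pg/mL final, and were incubated 18 hours at 37 degrees C. Viability was read by CellTiter-Glo luminescence. Media-only wells were set as complete cell-killing and DMSO as no toxicity.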
HT1080 IDH1KD tx = toxicity to HT-1080 IDH1 knockdown cells (counter line). Potency, µM (titrated, usually from 46.1 µM), actives largely listed as cytotoxic. HT-1080 IDH1 knockdown viability, ATP luminescence, 48 h. 360,000 tested, 2% active
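% activity derives from luminescence (CellTiter-Glo), normalised to DMSO and no-cell wells. HT-1080-IDH1KD cells, 750/well, had 48 h compound exposure at 37 °C.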
DT40 TDP1 CPT = growth inhibition of DT40 Tdp1-/-;hTDP1 cells with camptothecin (screen for TDP1 inhibitors) | chicken DT40 Tdp1-/-;hTDP1 cells + 20 nM CPT, ATP luminescence, 48 h | Potency, µM (top dose mostly 46.2 µM), actives largely listed as inhibitors | 420,000 tested, 12% active; note: nearly all actives have a fitted effect of over 55% in size
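Chicken DT40 Tdp1-/- cells complemented with human TDP1, 400 cells/well, exposed to compounds plus 20 nM camptothecin for at least 48 h at 37 C; viability read as ATP content by CellTiter-Glo luminescence.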
HT1080-NT tox = kills 2HG-producing HT-1080-NT fibrosarcoma cells; Potency, µM (highest dose often 46.1 µM), most hits filed as cytotoxic; AID 686970; HT-1080-NT fibrosarcoma viability, CellTiter-Glo ATP luminescence, 48 h; 360,000 tested, 1.6% active;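 note: NT is the 2HG producing partner of a matched IDH1 knockdown line; nearly all actives have a fitted effect of over 55% in size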
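Viability of the 2HG-overproducing fibrosarcoma line after 48 hours of compound exposure at 37 degrees C was determined by luminescence with CellTiter-Glo, and concentration-effect curves were then fitted and categorized.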
Hits are given with their value. Most compounds without a hit are left out; they make up all but 17% or so of the library. Calls come from the whole dose curve; as a rule, active = well fitted curve in the direction sought with a large enough effect; inconclusive = small, poorly fitted or top-dose-only effect, or another doubt; inactive = no such curve, though single readings can be large; an effect the other way counts as inactive or inconclusive.

Results for CCN(CC)S(=O)(=O)c1ccc(C(=O)Nc2nnc(CSC)o2)cc1 ?
TDP1 cell noCPT: inactive; TGFb SMAD3 inh: inactive; HepG2 tox: inactive; HT1080 IDH1KD tx: inactive; DT40 TDP1 CPT: inactive; HT1080-NT tox: inactive

What do the screens show for `CCCC(C)c1nnc(NC(=O)c2cc(C(=O)OC)cc([N+](=O)[O-])c2)s1` (configuration not stated)?
TDP1 cell noCPT: inconclusive; TGFb SMAD3 inh: inconclusive; HepG2 tox: inactive; HT1080 IDH1KD tx: inactive; DT40 TDP1 CPT: inactive; HT1080-NT tox: inactive

What do the screens show for `CCOC(=O)c1ccc(NC(=O)c2nc(SC)ncc2Cl)cc1`?
TDP1 cell noCPT: inactive; TGFb SMAD3 inh: inactive; HepG2 tox: inactive; HT1080 IDH1KD tx: inactive; DT40 TDP1 CPT: inactive; HT1080-NT tox: inactive

How did Cc1ccc(/C=C2/SC(=S)N(CC(=O)Nc3ncc(Cc4ccc(C)cc4)s3)C2=O)cc1 do in these assays?
TDP1 cell noCPT: 11.6µM; TGFb SMAD3 inh: inconclusive; HepG2 tox: inactive; HT1080 IDH1KD tx: inactive; DT40 TDP1 CPT: 23.1µM; HT1080-NT tox: inactive

How did CC(C)CCNC(=O)C(=O)Nc1ccc2c(c1)N(S(=O)(=O)c1cccs1)CCC2 do in these assays?
TDP1 cell noCPT: 3.7µM; TGFb SMAD3 inh: inactive; HepG2 tox: inactive; HT1080 IDH1KD tx: 2.6µM; DT40 TDP1 CPT: 5.2µM; HT1080-NT tox: 3.3µM

Results for Cc1c(C(=O)NCC2COc3ccccc3O2)oc2ccc(S(=O)(=O)N(C)C3CCCCC3)cc12 (configuration not stated) ?
TDP1 cell noCPT: 15µM; TGFb SMAD3 inh: inactive; HepG2 tox: inactive; HT1080 IDH1KD tx: inactive; DT40 TDP1 CPT: inconclusive; HT1080-NT tox: inactive

How did O=C(OCC(=O)c1ccccc1Cl)C1=NN(c2ccccc2)C(=O)CC1 do in these assays?
TDP1 cell noCPT: inactive; TGFb SMAD3 inh: inactive; HepG2 tox: inactive; HT1080 IDH1KD tx: inactive; DT40 TDP1 CPT: inactive; HT1080-NT tox: inactive

What do the screens show for `Fc1ccc(COc2ccc(Br)cc2CNCC2CCCO2)cc1` (configuration not stated)?
TDP1 cell noCPT: inconclusive; TGFb SMAD3 inh: inactive; HepG2 tox: inactive; HT1080 IDH1KD tx: inconclusive; DT40 TDP1 CPT: inconclusive; HT1080-NT tox: inconclusive
